# Source: PubChem
# This is a sample that favours compounds with a hit; in the whole collection about 2.8% have one here.
# DRD3 agonist: qHTS of D3 Dopamine Receptor Agonist: qHTS | D(3) dopamine receptor (Homo sapiens), P35462 | D3R DiscoveRx beta-arrestin cells, luminescence, 90 min | max activation, % | hit rate 0.58% among 410,000; in the data active means max activation above about 30%; further: 0% is about no effect
# Target sequence (P35462 whole entry, looked up): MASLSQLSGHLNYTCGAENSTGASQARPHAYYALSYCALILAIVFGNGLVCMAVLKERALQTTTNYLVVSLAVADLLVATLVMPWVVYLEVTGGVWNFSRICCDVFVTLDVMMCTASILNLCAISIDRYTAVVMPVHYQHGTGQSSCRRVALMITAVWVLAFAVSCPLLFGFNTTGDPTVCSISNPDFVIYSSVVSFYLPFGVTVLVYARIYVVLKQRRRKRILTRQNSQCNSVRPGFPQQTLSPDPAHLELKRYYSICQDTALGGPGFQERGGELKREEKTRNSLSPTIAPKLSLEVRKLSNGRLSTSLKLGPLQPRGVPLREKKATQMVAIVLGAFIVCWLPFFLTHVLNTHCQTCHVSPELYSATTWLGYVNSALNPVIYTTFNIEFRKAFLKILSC
#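 Cells at 1500/well, incubated overnight, then treated with pinned compounds (dopamine as control) for 90 min at 37 degrees C. DiscoveRx reagent added for 30 - 60 minutes at room temperature; luminescence read.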
# Giardia killer: Small Molecules that selectively kill Giardia lamblia: qHTS; Giardia lamblia trophozoite viability; activity change, % at 7.66 µM, hits read low; hit rate 0.15% among 340,000; in the data active means activity change below about -80%; inconclusive means between about -30% and that limit;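 further: parasites exposed to compound for two days anaerobically before the ATP read; on the % scale 0 is the no-effect control and ±100 the full control effect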
#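 Each well holds 100 Giardia trophozoites and compound. After two days (48 hrs) at 37 deg C in anaerobic conditions, ATP is quantified by luminescence.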
# B2AR arrestin: qHTS assay of beta-arrestin-biased ligands of beta2-adrenergic receptor; AID 492947, 2010; Potency, µM (top dose mostly 46.1 µM), for the others: at the top dose activation, usual class: activators; beta-arrestin recruitment to beta2AR, cell-based reporter; hit rate 0.02% among 330,000; active means well fitted activation curve with a large enough effect; inconclusive means small, poorly fitted or top-dose-only effect;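 further: potency means the concentration at half of the fitted maximal effect; 0% = DMSO controls and full agonism = EC100 isoproterenol or metaproterenol; nearly all actives have a fitted effect of over 65% in size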
# DRD3 antagonist: qHTS of D3 Dopamine Receptor Antagonist: qHTS. AID 652054, 2013. max response, negative = inhibition, %. hit rate 2.5% among 360,000. D(3) dopamine receptor (Homo sapiens), P35462. D3R cells, DiscoveRx beta-arrestin luminescence, antagonist mode; active compounds read low; in the data active means max response below about -50%; inconclusive means no clear call, values can overlap the other calls; further: on the % scale 0 is the no-effect control and ±100 the full control effect
#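 Cells plated overnight at 1500 cells/well, then exposed to library compounds with dopamine controls for 90 minutes at 37 degrees C. DiscoveRx reagent added for 30–60 minutes at room temperature; luminescence read, quantitative HTS format.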
# * hit, by the source's call; ? = inconclusive; · = not tested or not shown.
SMILES,DRD3 agonist,Giardia killer,B2AR arrestin,DRD3 antagonist
O=c1c2c(-c3ccc(Cl)cc3)ccnc2[nH]n1-c1ccccc1,-9,·,·,·
CCOc1ccc(/C=C2\CCC(C3CCCC3)C2=O)cc1 (stereo unspecified),6,8,-1%,5
Cc1ccc2nc(C)c(C(=O)N/N=C/c3ccc(N4CCOCC4)cc3)cc2c1,31*,-8,-2%,-6
CCCC(=O)Nc1cc2nn(-c3ccc(OC)cc3)nc2cc1C,43*,·,·,·
COc1cc([N+](=O)[O-])cc(/C=N/NC(=O)C(C)Nc2cccc3ccccc23)c1O (stereo unspecified),-26,2,0%,-84*
CN(Cc1ccccc1)Cc1c[nH]c2ccccc12,1,4,0%,-82*
CCn1nc(C(=O)OCC(=O)Nc2nc(-c3ccc(OC)cc3)cs2)c2ccccc2c1=O,35*,-16,0%,90
Cc1ccc(C)c(S(=O)(=O)Nc2ccc(C(=O)NCC(c3ccco3)N3CCCCC3)cc2)c1 (stereo unspecified),-28,-24,-1%,-19
CC1CCN(S(=O)(=O)c2ccc3c(c2)c(=O)c(C(=O)NCc2ccc(Cl)cc2)cn3C)CC1,-22,·,·,·
Cc1ccc(-n2ncc3c(N4CCN(C)CC4)ncnc32)cc1Cl,0,·,·,·
N#CC1=C(N)OC2=C(C(=O)CCC2)C1c1ccc(OC(=O)N2CCOCC2)cc1 (stereo unspecified),0,-12,0%,-80*
O=S1(=O)CC(N2CCN(CCO)CC2)CN1Cc1ccc(F)cc1 (stereo unspecified),0,·,·,0
C/C(=N\NC(=O)Cn1nc(C)c([N+](=O)[O-])c1C)c1ccc(Cl)s1,-2,-15,1%,-62*
Cc1cc(Cl)ccc1NC(=O)CN1CCC(C(O)(c2ccccc2)c2ccccc2)CC1,-7,15,0%,-62*
CC1CCN(S(=O)(=O)c2ccc3c(c2)N(CC(=O)NCCc2ccc(Cl)cc2)C(=O)CO3)CC1,-18,·,·,·
CCOc1cc(CNC(=O)c2cc(-c3ccccc3)n[nH]2)cc(OCC)c1OCC,6,·,·,·
O=c1[nH][nH]c(C(F)(F)F)c1C=Nc1ccc(Cl)cc1,-15,0,0%,-22
Cc1ccc(-n2cnc3cc(C(=O)NCc4ccccc4Cl)ccc32)c(C)c1,-18,·,·,·
CCOc1ccc(C(=O)Nc2ccc(C(=O)OCc3cc(=O)n4ccsc4n3)cc2)cc1,-10,·,·,·
CCc1ccc(/C=C/C(=O)C2C(=O)c3ccccc3C2=O)cc1,10,-82*,0%,?
COc1cccc(CNCCSc2nnnn2C)c1OCc1ccc(Cl)cc1,-16,·,·,·
OC(CN1CCN(c2ccccn2)CC1)Cn1c2ccccc2c2ccccc21 (stereo unspecified),0,12,0%,0
C/C=C(\C)CN1CCN(c2cc(C)ccc2C)CC1,-38,7,0%,-86*
COc1ccc(N2CCN(c3ncnc4onc(C)c34)CC2)cc1,0,·,·,·
Cc1ccc(S(=O)(=O)/N=C2\C=C(Nc3cccc(C(=O)O)c3)C(=O)c3ccccc32)c(C)c1,-27,-13,0%,-71*
SMILES,DRD3 agonist,Giardia killer,B2AR arrestin,DRD3 antagonist
CC1(C)CC(=O)C(C=Nc2cc(C(=O)c3ccccc3)ccc2N)=C(O)C1,-27,-15,0%,-125*
COc1ccccc1N1CCN(CC(O)COc2ccc(S(=O)(=O)N3CCOCC3)cc2)CC1 (stereo unspecified),-31,-14,0%,-81*
COc1ccc(-n2nnnc2C2CCN(S(=O)(=O)c3cccc(Cl)c3C)CC2)cc1,14,·,·,·
CC(=O)Nc1ccc(Sc2ccc([N+](=O)[O-])o2)cc1,-26,4,·,-74*
CC1=C(C(=O)N2CCCCCC2)CC(CC(=O)NCC2CCCCC2)C(=O)N1Cc1ccccc1 (stereo unspecified),-5,·,·,0
COc1ccccc1NS(=O)(=O)c1cc(C(=O)NCC(c2ccco2)N(C)C)ccc1C (stereo unspecified),-29,14,0%,?
COc1ccc(C(C#N)N2CCCCCC2)cc1OC (stereo unspecified),5,9,0%,21
Cc1cc(=O)[nH]c2nnc(SCC(=O)Nc3ccc(OC(F)(F)F)cc3)n12,47*,·,·,·
Cc1cc(C)nc(SCC(=O)Nc2nc(-c3ccccc3)c(-c3ccccc3)o2)n1,33*,0,13%,43
CC(OC(=O)c1ccc([N+](=O)[O-])s1)C(=O)NC1CCCCC1C (stereo unspecified),-2,-86*,0%,-15
COc1ccc(CC(=O)Nc2ccc(S(=O)(=O)N(C)C3CCN(C)CC3)cc2)cc1,-21,-5,0%,-3
NC(=O)C1(N2CCCCC2)CCN(Cc2ccc(Br)cc2)CC1,-21,3,-1%,-115*
Cc1cc2ncn(/N=C/c3ccc([N+](=O)[O-])s3)c2cc1C,11,-98*,-1%,-15
Cc1nc(SCC(=O)O)c2oc3ccccc3c2n1,-2,-6,0%,-26
COc1cc(/C=N/NC(=O)c2ccc(Cl)cc2)ccc1OCC(=O)N1CC(C)OC(C)C1 (stereo unspecified),-24,-2,0%,-54*
C=CS(=O)(=O)N(Cc1ccccc1Br)[C@H](CO)CC(C)C,0,-2,·,-81*
CC(C)(C)C1CCC(OCC(O)CN2CCN(c3ccccn3)CC2)CC1 (stereo unspecified),65*,-5,0%,-4
O=C(NNC(=O)C(c1ccccc1)c1ccccc1)c1ccccn1,-24,1,-1%,-86*
C=CCc1cc(Cl)ccc1OCCNCCN1CCOCC1,-10,-7,-1%,?
COc1ccc(OCC(O)CN2CCCCC2)cc1 (stereo unspecified),-12,6,-1%,-8
CCCCn1nnc(NC(=O)c2ccc(-c3ccccc3[N+](=O)[O-])o2)n1,-3,2,0%,?
O=C(c1cc(F)ccc1F)C1CCCN(Cc2cccn2-c2ccccn2)C1 (stereo unspecified),-21,-23,0%,-20
COc1ccc([C@@H]2[C@@H]3C(=O)N(C(C)(C)C)C(=O)[C@@H]3[C@]3(Cc4ccccc4)C(=O)N(c4ccc(OC)cc4)C(=O)N23)cc1,26,-2,0%,-14
COc1ccc(CNC(=O)COCc2cc(-c3cccs3)on2)cc1,1,·,·,·
O=c1/c(=C/c2ccco2)sc2n1CN(c1cccc(Br)c1)CN=2,1,1,0%,-61*
COc1ccc([N+](=O)[O-])c(S(=O)(=O)c2ccccc2)n1,-45,-9,0%,-76*
CN1CCN(C2=Cc3ccc(Cl)cc3Sc3ccc(F)cc32)CC1,-16,25,0%,-19
O=C(NC(c1ccc(F)cc1)c1ccc2ccccc2n1)C1CCN(CCOc2ccc(Cl)cc2)CC1 (stereo unspecified),-24,·,·,-118*
